Experiment [1] can be described thus: AP1 Signaling Pathway (AID 357).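 Further: ME-180 reporter cells stimulated with EGF at its EC50 level; on the % scale 0 is the no-effect control and ±100 the full control effect.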 The conditions noted are these: ME-180 (cervical carcinoma) AP-1-bla reporter, EGF-induced, beta-lactamase ratio, 5 h; at 38 µM (top of the series) unless noted. Summed up:
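Modulation of EGF-driven AP-1 transcription was assessed with a beta-lactamase reporter in ME-180 cells. Compound and EC50 EGF were co-incubated 5 hours at 37 °C before 2.5-hour CCF4 loading at room temperature and dual-emission reading.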

In experiment [2] the target is Cytochrome P450 1A2 (Homo sapiens) (UniProt P05177). Kind of experiment: p450-cyp1a2 (AID 410; calls by dose curve; further: potency means the concentration at half of the fitted maximal effect;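 on activity change, negative = inhibition: -100% = full effect of reference inhibitor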). Summed up: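 20nM CYP1A2, 100uM Luciferin-ME (=Km), 100mM KPO4; cpd 10 min RT; +NADPH regen, 60 min RT; stop/detect 20 min; luminescence. Normalized to furafylline 57 uM = full inhibition.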
Sequence of Cytochrome P450 1A2 (Homo sapiens) (P05177 whole entry, looked up): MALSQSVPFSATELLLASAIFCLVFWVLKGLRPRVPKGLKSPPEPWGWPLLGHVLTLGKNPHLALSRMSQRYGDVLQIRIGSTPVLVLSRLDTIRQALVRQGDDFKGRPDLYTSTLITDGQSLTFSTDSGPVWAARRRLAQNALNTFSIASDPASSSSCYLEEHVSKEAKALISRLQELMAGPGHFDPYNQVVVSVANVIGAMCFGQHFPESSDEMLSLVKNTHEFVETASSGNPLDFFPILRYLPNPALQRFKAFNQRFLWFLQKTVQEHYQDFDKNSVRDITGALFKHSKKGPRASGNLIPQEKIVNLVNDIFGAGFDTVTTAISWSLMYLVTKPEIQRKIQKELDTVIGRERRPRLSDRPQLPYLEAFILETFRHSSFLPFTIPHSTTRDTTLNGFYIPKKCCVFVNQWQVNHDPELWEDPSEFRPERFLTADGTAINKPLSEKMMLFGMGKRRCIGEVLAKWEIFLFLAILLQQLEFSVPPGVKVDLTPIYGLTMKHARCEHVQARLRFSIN
The nature of experiment [3]: NFAT Signaling Pathway (AID 444).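 Further: carbachol stimulus at about its EC50 of 1 µM final; on the % scale 0 is the no-effect control and ±100 the full control effect.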 The following applies: Jurkat NFAT-bla M1, carbachol, beta-lactamase ratio, 5 h; at 38 µM (top of the series) unless noted. Summed up: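 Jurkat cells carrying an NFAT-driven β-lactamase reporter and co-transfected muscarinic M1 receptor were treated with compound plus carbachol (1 uM final, an EC50 level) for 5 h at 37 °C. CCF4 loading followed for 1 h at RT; 460/530 nm ratio gave %activity.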

“And” between values parts separate entries of the source, which are not always exact repeats. Equal values may be shown once. Records with an inconclusive call do not appear. The source made the active and inactive calls. Unless noted, the call rests on the fitted dose curve; in most records, active means well fitted curve in either direction with a large enough effect (not every such curve was filed as active); inconclusive means small, poorly fitted or top-dose-only effect, or another doubt; inactive means flat fitted curve, though single readings scatter.

Turning to `c1ccc2nc(C3=NCCN3)ccc2c1`, the activity change, negative = inhibition in experiment [1] is -2.57% (inactive). Moreover, in experiment [2], the Potency was 5.01 µM (active) and 794 nM (active).
On to `O=C(OCCN1CCOCC1)C1(c2ccccc2)CCCCC1`, for which, in experiment [1], the activity change, negative = inhibition was -11.4% (inactive). In experiment [2], the Potency was 31.6 µM (active).
As to `CC(C)(CO)Cc1cc(C(C)(C)C)c(O)c(C(C)(C)C)c1`, in experiment [1], the activity change, negative = inhibition was 4.82% (inactive). For the same compound, the Potency in experiment [2] was 31.6 µM (active) and 25.1 µM (active).
`COc1ccc2c(c1)c(CC(=O)O)c(C)n2C(=O)c1ccccc1`: the activity change, negative = inhibition in experiment [1] was 1.55% (inactive); in experiment [3], -0.217% (inactive). In experiment [2], the Potency was 12.6 µM (active).
As for `C#CCn1c(=O)c2c(ncn2C)n(C)c1=O`, the activity change, negative = inhibition in experiment [1] was 8.56% (inactive). For the same compound, the Potency entry in experiment [2] was “inactive”.
With `Cn1cc(C(=O)OCC2CCN(CCNS(C)(=O)=O)CC2)c2ccccc21`, the activity change, negative = inhibition in experiment [1] was -4.52% (inactive); in experiment [3], -2.1% (inactive). Also, the Potency in experiment [2] is 12.6 µM (active) and 15.8 µM (active).
As to `O=c1[nH]c(=O)c2nc3ccccc3nc2[nH]1`, the activity change, negative = inhibition in experiment [1] is -6.22% (inactive); in experiment [3] it was 0.27% (inactive). The Potency in experiment [2] was 12.6 µM (active).
The like results for `CC(=O)NCCc1c[nH]c2ccc(O)cc12` were, in that order, -2.23% (inactive), 7.32% (inactive) and 15.8 µM (active).
`Cn1c(=O)c2[nH]c(-c3ccc(S(=O)(=O)O)cc3)nc2n(C)c1=O`: the activity change, negative = inhibition in experiment [1] is 8.6% (inactive). The Potency result in experiment [2] was “inactive”.
Consider `OC1(c2ccc(Cl)cc2)CCN(Cc2c[nH]c3ccccc23)CC1`, for which, in experiment [1], the activity change, negative = inhibition was 6.53% (inactive). In addition, the Potency in experiment [2] is 15.8 µM (active) and 31.6 µM (active).
Turning to `S=C(S)N1CCCC1`, the activity change, negative = inhibition in experiment [1] was 12.8% (inactive). Further, in experiment [2], the Potency is 31.6 µM (active) and 12.6 µM (active).
For the compound `COc1ccccc1N1CCN(CCCCN2C(=O)c3ccccc3C2=O)CC1`, the results for the activity change, negative = inhibition in experiment [1] and in experiment [3] were -12.6% (inactive) and -20.4% (inactive), respectively. Besides, the Potency result in experiment [2] was “inactive”.
Consider `CCn1c(=O)[nH]c2cc(Cl)c(Cl)cc21`, for which the values for the activity change, negative = inhibition in experiment [1] and in experiment [3] were 0.191% (inactive) and -27.1% (inactive), respectively. Also, the Potency in experiment [2] was 1.26 µM (active) and 251 nM (active).
`Cn1c(=O)c2[nH]c(C3CCCC3)nc2n(C)c1=O`: the figures for the activity change, negative = inhibition in experiment [1] and in experiment [3] were 0.66% (inactive) and 3.19% (inactive), respectively. In addition, the Potency in experiment [2] is 12.6 µM (active).
The like results for `NCCCCN` were, in that order, 15.3% (inactive), -2.09% (inactive) and “inactive”.
Take `CN1CCN(c2nc3cc(C(F)(F)F)ccc3n3cccc23)CC1`: the activity change, negative = inhibition in experiment [1] is -17.4% (inactive); in experiment [3], 28.4% (inactive). Moreover, the Potency in experiment [2] is 200 nM (active) and 39.8 nM (active).
On to `CCCn1c(=O)c2c(ncn2C)n(CCC)c1=O`, for which the activity change, negative = inhibition is 2.31% (inactive) in experiment [1] and 0.366% (inactive) in experiment [3]. For the same compound, the Potency in experiment [2] is 7.94 µM (active).
Take `CC(N)=O`: the figures for the activity change, negative = inhibition in experiment [1] and in experiment [3] were 9.17% (inactive) and -6.62% (inactive), respectively. Also, in experiment [2], the Potency entry is “inactive”.
The like results for `O=c1onc2n1-c1cc(Br)ccc1OC2` were, in that order, 1.26% (inactive), 3.41% (inactive) and 0.794 µM (active).
`O=c1ccc2c(OCCCCc3ccccc3)c3ccoc3cc2o1`: the activity change, negative = inhibition in experiment [1] is -12.4% (inactive); in experiment [3], -20.3% (inactive). The Potency in experiment [2] is 0.501 µM (active).
As to `O=C1Cc2c([nH]c3ccc(Br)cc23)-c2ccccc2N1`, the activity change, negative = inhibition in experiment [1] is -104% (active); in experiment [3], -74.4% (active). Moreover, in experiment [2], the Potency was 1.26 µM (active) and 158 nM (active).
Turning to `CCN(CC)CCOC(=O)c1cc(Cl)c(N)cc1OC`, the activity change, negative = inhibition was 11.7% (inactive) in experiment [1] and -3.84% (inactive) in experiment [3]. For the same compound, the Potency in experiment [2] is 12.6 µM (active).
The like results for `CCN(c1nc(N)c(C(=O)N=C(N)N)nc1Cl)C(C)C` were, in that order, 29.9% (inactive), -3.34% (inactive) and 2 µM (active).
In the case of `NC(N)=[N+]1CCc2ccccc2C1`, the activity change, negative = inhibition was -5.39% (inactive) in experiment [1] and 1.51% (inactive) in experiment [3]. Also, the Potency result in experiment [2] was “inactive”.
As to `Oc1ccc(Cn2cc[nH]c2=S)cc1`, the activity change, negative = inhibition in experiment [1] is -3.65% (inactive); in experiment [3], 3.63% (inactive). The Potency in experiment [2] is 6.31 µM (active).
In the case of `C=CCn1c(=O)c2c(nc(-c3ccc(S(=O)(=O)O)cc3)n2C)n(C)c1=O`, the activity change, negative = inhibition in experiment [1] was 7.93% (inactive); in experiment [3], -1.07% (inactive). In experiment [2], the Potency result is “inactive”.
Consider `O=C(c1ccc2c(c1)OCCO2)N1CCCCC1`, for which the activity change, negative = inhibition in experiment [1] was 1.86% (inactive); in experiment [3], 5.58% (inactive). The Potency in experiment [2] was 15.8 µM (active).
Turning to `COc1ccc(CCN(C)CCc2ccc(OC)c(OC)c2)cc1OC`, the activity change, negative = inhibition was 10.7% (inactive) in experiment [1] and -20.2% (inactive) in experiment [3]. For the same compound, the Potency result in experiment [2] is “inactive”.
In the case of `O=C(O)c1cccnc1C(=O)O`, the figures for the activity change, negative = inhibition in experiment [1] and in experiment [3] were -4.89% (inactive) and -4.14% (inactive), respectively. For the same compound, the Potency result in experiment [2] is “inactive”.
As for `[Li+]`, the activity change, negative = inhibition is 3.61% (inactive) in experiment [1] and 1.3% (inactive) in experiment [3]. Besides, the Potency entry in experiment [2] is “inactive”.
Taken in the same sequence, the figures for `CCSC(=N)N` were -24.3% (inactive), 1.19% (inactive) and “inactive”.
Taken in the same sequence, the figures for `O=C(O)Cc1ccc(O)c(O)c1` were -7.22% (inactive), 12.7% (inactive) and “inactive”.
Consider `O=c1[nH]c2ccccc2c2ccccc12`, for which the activity change, negative = inhibition is -9.69% (inactive) in experiment [1] and 8.86% (inactive) in experiment [3]. Besides, in experiment [2], the Potency is 0.251 µM (active).
With `Nc1nc2[nH]c(=O)cnc2c(=O)[nH]1`, the activity change, negative = inhibition was 6.93% (inactive) in experiment [1] and -5.45% (inactive) in experiment [3]. The Potency result in experiment [2] was “inactive”.
`Cc1nc(N=Nc2cc(S(=O)(=O)O)c3cc([N+](=O)[O-])cc(S(=O)(=O)O)c3c2)c(COP(=O)(O)O)c(C=O)c1O`: the activity change, negative = inhibition was -0.539% (inactive) in experiment [1] and 2.42% (inactive) in experiment [3]. Besides, the Potency in experiment [2] was 39.8 µM (active).
Take `O=c1[nH]c2cc(Cl)ccc2c(O)c1-c1ccc(Oc2ccccc2)cc1`: the activity change, negative = inhibition in experiment [1] was 3.01% (inactive); in experiment [3], -0.707% (inactive). The Potency in experiment [2] was 10 µM (active).

The record behind these values is PubChem BioAssay (NCATS).
